High-throughput results deposited in PubChem by several laboratories.
A selection: hits, their analogues and other compounds. The true share with any hit is near 4.7%.
Plk1 PBD FP = blocks phosphopeptide binding to human Plk1 polo box domain; P53350; Plk1 PBD phosphopeptide binding, fluorescence polarization; inhibition, %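 (tested at about 20 µM)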; 0.13% of 97,000 active; in the data active = inhibition above about 34%, passing the limit was not always enough
Pyk2 oligo antag = Pyk2 (human) oligomerization antagonism; Q293 cells, Pyk2 FERM NanoBiT luminescence; hits give low values; 0.83% of 99,000 active; Q14289; z-score (the deposit names both 25 µM and 10 µM);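 active = Z-score of -3 or lower, scaled per plate to the spread of control and sample wells; inactive = z-score above -3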;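 also: negative z-score means lost luminescence so less FERM oligomerization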
SDO1 yeast rescue = restores growth of sdo1-depleted yeast; z-score at 10 µM; S. cerevisiae sdo1-depleted JHY4D growth rescue, OD600 30 h; hits give high values; pdr5 snq2 efflux-pump mutant strain; 0.21% of 140,000 active;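 active = z-score above 3 at both the 24 hr and the 30 hr optical density reads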;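 also: z-score against mean and SD of all compound wells on the same plate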
Cav3 T inh = inhibitors of human Cav3.2 T-type calcium channel. O95180. Cav3.2-expressing cells, Fluo-4 calcium fluorescence FDSS; hits give low values. B-score at 10 µM. 4% of 100,000 active. AID 449739;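 active = single-dose well whose peak fluorescence ratio is a statistical outlier from its plate by either plate-standardised score or position-corrected B-score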
Target sequence (O95180 whole entry, looked up): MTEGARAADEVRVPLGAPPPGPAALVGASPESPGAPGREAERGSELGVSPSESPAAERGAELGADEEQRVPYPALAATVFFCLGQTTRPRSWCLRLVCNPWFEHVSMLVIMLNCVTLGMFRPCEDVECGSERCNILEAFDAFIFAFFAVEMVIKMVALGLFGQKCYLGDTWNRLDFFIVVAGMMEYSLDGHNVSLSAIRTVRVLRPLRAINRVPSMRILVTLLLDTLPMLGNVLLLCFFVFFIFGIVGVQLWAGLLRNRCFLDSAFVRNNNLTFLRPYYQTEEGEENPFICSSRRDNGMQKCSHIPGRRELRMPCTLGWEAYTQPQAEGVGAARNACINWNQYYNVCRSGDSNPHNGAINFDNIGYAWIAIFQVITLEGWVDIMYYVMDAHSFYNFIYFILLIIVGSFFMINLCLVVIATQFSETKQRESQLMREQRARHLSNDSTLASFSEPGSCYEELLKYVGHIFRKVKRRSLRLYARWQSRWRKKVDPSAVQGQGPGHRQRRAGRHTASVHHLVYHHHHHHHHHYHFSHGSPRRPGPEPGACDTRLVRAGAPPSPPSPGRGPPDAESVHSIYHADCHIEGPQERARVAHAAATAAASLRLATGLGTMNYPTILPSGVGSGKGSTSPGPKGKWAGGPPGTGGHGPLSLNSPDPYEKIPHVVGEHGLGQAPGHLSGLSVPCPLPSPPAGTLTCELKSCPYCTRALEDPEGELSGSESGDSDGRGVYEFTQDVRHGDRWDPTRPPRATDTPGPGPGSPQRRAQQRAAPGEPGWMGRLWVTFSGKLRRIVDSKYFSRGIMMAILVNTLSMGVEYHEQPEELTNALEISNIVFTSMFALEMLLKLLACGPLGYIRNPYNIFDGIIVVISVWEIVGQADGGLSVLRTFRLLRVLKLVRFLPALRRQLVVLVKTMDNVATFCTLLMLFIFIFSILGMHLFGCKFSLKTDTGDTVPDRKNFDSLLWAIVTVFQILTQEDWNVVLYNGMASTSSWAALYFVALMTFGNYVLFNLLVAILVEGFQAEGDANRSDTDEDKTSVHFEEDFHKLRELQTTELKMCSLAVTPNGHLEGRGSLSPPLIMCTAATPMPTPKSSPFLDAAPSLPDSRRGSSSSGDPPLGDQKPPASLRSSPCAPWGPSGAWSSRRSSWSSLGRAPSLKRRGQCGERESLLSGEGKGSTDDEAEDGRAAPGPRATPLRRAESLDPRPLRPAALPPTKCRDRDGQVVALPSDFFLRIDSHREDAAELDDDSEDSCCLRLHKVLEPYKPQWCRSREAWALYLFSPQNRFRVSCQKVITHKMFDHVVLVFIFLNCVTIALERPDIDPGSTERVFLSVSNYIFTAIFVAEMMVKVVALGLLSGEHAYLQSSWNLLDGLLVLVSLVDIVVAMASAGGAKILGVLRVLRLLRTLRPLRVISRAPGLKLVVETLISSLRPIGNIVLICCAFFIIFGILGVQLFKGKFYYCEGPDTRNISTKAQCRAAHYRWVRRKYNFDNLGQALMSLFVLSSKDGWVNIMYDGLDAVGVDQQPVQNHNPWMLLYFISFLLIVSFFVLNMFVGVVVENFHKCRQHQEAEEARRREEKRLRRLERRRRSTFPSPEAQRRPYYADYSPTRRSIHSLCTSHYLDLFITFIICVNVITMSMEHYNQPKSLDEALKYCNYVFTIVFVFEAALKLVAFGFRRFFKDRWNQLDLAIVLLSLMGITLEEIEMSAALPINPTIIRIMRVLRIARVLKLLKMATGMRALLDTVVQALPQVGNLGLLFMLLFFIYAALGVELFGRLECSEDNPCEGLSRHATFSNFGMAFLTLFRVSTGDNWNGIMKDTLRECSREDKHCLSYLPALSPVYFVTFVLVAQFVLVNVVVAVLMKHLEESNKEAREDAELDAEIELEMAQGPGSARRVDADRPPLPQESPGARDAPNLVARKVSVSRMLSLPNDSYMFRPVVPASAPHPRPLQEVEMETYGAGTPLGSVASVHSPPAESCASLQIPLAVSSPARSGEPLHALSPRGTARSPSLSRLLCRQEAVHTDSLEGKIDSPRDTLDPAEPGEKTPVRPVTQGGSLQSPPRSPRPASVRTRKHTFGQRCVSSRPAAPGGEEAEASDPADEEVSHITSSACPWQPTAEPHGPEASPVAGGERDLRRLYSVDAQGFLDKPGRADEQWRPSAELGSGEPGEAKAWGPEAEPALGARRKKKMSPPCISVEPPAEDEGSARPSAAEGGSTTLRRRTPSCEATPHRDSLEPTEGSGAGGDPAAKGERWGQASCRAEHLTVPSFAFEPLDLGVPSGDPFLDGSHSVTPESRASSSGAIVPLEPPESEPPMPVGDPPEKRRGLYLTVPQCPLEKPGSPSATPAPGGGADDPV
DAT uptake mod = modulates human dopamine transporter uptake under cocaine. LLC-PK1 hDAT cells, [14C]-dopamine uptake with cocaine IC80; actives deviate in either direction. B-score at 10 µM. 1.3% of 110,000 active;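 active = Z score or B-score, a plate-position-corrected score, falls beyond the plate's 99.7% confidence bounds, in either direction; inactive = both scores lie inside the 99.7% bounds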;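 also: scored against the spread of the other compound wells on the same plate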
PLK1 kinase inh = PLK1 (human) kinase inhibition. recombinant PLK1 kinase, TR-FRET peptide phosphorylation. inhibition, % at 10 µM. 0.53% of 97,000 active;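 active = inhibition of 50% or more in the single-concentration screen; inactive = inhibition below 50%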;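 also: 0% = DMSO max control and 100% = H-89 dihydrochloride min control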
* marks the source's active call; other numbers are inactive results; . = no result given.

SMILES	Plk1 PBD FP	Pyk2 oligo antag	SDO1 yeast rescue	Cav3 T inh	DAT uptake mod	PLK1 kinase inh
Clc1ccc(Cn2c(-c3cccnc3Cl)nc3ccccc32)cc1	12	-2.2	-1.7	-4	-2.3	-3
CN(Cc1ccccc1)C(=O)NC1CCCCC1	-15	1.3	0.82	0.47	0.81	-8
CSc1cccc(NC(=O)C2CCCN(S(=O)(=O)c3ccc(F)cc3)C2)c1 (stereo not given)	13	-0.51	-1.2	-6.3*	-0.15	-5
Cc1ccc(-c2nnc(N3CCN(C(=O)COc4ccccc4)CC3)c3ccccc23)cc1	9	-2.8	-2.5	-7.4*	2.1	-10
COc1cccc(N2CCN(c3ncnc4c3[nH]c3ccccc34)CC2C)c1 (stereo not given)	.	.	-2	-5.9*	-0.84	.
CC12CC(NC(=O)N1Cc1ccccc1)c1ccccc1O2 (stereo not given)	-17	-0.51	-0.48	-5.4*	0.37	-5
COCCNC(=O)c1c(N)n(-c2cccc(C)c2)c2nc3ccccc3nc12	12	0.08	-0.41	-6.1*	1.6	-14
O=C(CSC(=S)N1CCOCC1)Nc1nc(-c2ccccc2)c(-c2ccccc2)o1	20	-1.3	-0.84	-2.7	0.014	-13
Cc1ccc(NC(=S)N(C)Cc2cn(C)c3ccccc23)cc1	.	-0.08	-1.3	.	.	.
COc1ccc(-c2nc(CS(=O)CC(=O)NCc3ccc4c(c3)OCO4)c(C)o2)cc1 (stereo not given)	3	.	-0.35	-1.3	-1	-11
CC(C)=C1C2CCC1C1C(=O)N(NC(=O)COc3ccc(C(C)(C)C)cc3)C(=O)C21 (stereo not given)	-4	-0.6	-0.46	-8.4*	0.85	-10
Cc1c(C(=O)Nc2ccccc2C(=O)N2CCOCC2)cccc1[N+](=O)[O-]	.	0.57	0.36	.	.	.
O=C(CN1C(=O)C2CC=CCC2C1=O)Nc1nnc(SCc2ccc(Cl)cc2)s1 (stereo not given)	2	1	0.14	-4.5*	0.37	-17
CCOC(=O)Cc1csc(NC(=O)c2cccc(N3C(=O)CCC3=O)c2)n1	-3	0.46	0.75	0.011	1.9	-9
Cc1n[nH]c(C)c1CCc1nc2c3ccccc3nc(SCC(=O)Nc3ccccc3F)n2n1	8	-1.2	-0.79	1	0.028	-5
Cc1cccc(NC(=O)Nc2cccc(C#N)c2)n1	.	.	-2.8	-4.2*	-0.22	.
Cc1ccccc1NS(=O)(=O)c1cc(C(=O)N2CCCC2)ccc1C	6	-1.3	0.47	1.6	-0.014	-7
COC(=O)C1=C(C)NC=C([N+](=O)[O-])C1c1ccc(OC)cc1 (stereo not given)	.	.	1.3	.	.	.
N#CC1=C(N)Oc2cc(N)ccc2C1c1cccnc1 (stereo not given)	.	.	0.87	.	.	.
CCCCCCC(=O)N/N=C1\CCCc2ccccc21	.	.	-0.64	.	.	.
COc1ccc(O)c(C(=O)c2cnc3onc(C)c3c2)c1	20	-2.2	-0.75	-1.8	0.91	-13
Cc1ccc(S(=O)(=O)c2c(N)n(NC(=O)c3ccco3)c3nc4ccccc4nc23)cc1	-24	0.6	1.9	-5.5*	-1.6	-4
O=C1c2ccc(-c3nc4ccccc4o3)cc2C(=O)N1Cc1ccccc1	-10	-0.05	.	.	.	-15
CN1/C(=C\C=Nc2ccc3ccccc3c2)C(C)(C)c2ccccc21	-89	-0.97	-0.46	-9.4*	1.2	-10
O=C(Cn1cnc2ccccc2c1=O)c1ccccc1	-19	1	-0.3	0.77	-1	-3
SMILES	Plk1 PBD FP	Pyk2 oligo antag	SDO1 yeast rescue	Cav3 T inh	DAT uptake mod	PLK1 kinase inh
OCCCn1c(C(CO)Nc2nc(-c3ccc(Cl)cc3)cs2)nc2ccccc21 (stereo not given)	.	.	.	-0.65	2.5*	.
Cc1nc2ncnn2c(C)c1CCC(=O)N1CCN(c2ccccn2)CC1	.	0.37	0.52	-0.092	-0.2	.
O=C(CCCNC(=O)/C(=C/c1ccccc1F)NC(=O)c1ccccc1)OCc1ccccc1	.	.	-0.14	.	.	.
Cc1nc(-c2ccccc2)sc1-c1nc(-c2cccs2)ncc1S(=O)(=O)c1ccccc1	-21	.	-0.58	-4.8*	-0.44	-26
CC(C)(C)NC(=O)NC(=O)COC(=O)c1cccc(S(=O)(=O)N2CCCCC2)c1	.	.	0.61	.	.	.
Cc1nc2cc(N3CCN(C)CC3)c(NC(=O)Cc3ccccc3)cc2c(=O)n1Cc1ccccc1	22	-1.5	0.17	-7.3*	0.28	3
COC(=O)C1=C(N)c2c(F)cccc2C1(C#N)c1ccc(F)cc1 (stereo not given)	7	-2	0.07	-5.6*	-0.056	-5
